High-throughput results deposited in PubChem BioAssay by National Center for Advancing Translational Sciences (NCATS).
Only some compounds are listed: those with a hit (about 9.2% of all), similar ones and a draw of the others.
SMN2 splice enh: qHTS Assay for Enhancers of SMN2 Splice Variant Expression; Potency, µM (highest dose often 46.1 µM), hits mostly activators; 210,000 compounds, 2.8% hits; HEK293 SMN2-luciferase splicing reporter, luminescence, 30-36 h; also: nearly all actives have a fitted effect of over 55% in size
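qHTS luciferase splicing reporter: luminescence rises when SMN2 exon 7 is included in transfected HEK293 cells. Compound exposure lasted 30-36 h at 37C, with 4.5 mM final sodium butyrate as control, followed by a ONE-Glo read.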
FLuc modulator: qHTS profiling assay for firefly luciferase inhibitor/activator using purifed enzyme and Km concentrations of substrates (counterscreen for miR-21 project); purified FLuc, Km substrates, luminescence inhibition; Potency, µM (doses to about 57.5 µM), hits mostly inhibitors; 360,000 compounds, 6.9% hits; Luciferin 4-monooxygenase (Photinus pyralis), P08659; also: nearly all actives have a fitted effect of over 55% in size
Target sequence (P08659 whole entry, looked up): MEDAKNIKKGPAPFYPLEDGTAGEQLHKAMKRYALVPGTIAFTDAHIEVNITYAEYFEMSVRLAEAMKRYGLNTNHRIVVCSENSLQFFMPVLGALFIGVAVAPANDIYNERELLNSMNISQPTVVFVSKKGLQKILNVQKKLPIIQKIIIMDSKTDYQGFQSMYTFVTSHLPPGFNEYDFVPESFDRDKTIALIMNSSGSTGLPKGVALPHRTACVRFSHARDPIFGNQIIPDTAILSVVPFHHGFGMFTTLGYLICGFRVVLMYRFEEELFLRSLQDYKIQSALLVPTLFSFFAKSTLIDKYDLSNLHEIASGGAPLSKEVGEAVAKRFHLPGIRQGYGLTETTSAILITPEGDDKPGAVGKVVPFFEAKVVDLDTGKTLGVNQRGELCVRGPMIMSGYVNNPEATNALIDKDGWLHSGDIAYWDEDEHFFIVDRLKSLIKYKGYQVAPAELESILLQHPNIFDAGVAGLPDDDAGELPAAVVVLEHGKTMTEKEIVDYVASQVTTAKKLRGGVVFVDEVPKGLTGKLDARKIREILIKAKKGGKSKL
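Purified P. pyralis luciferase (10nM final) with 10uM D-luciferin and 10uM ATP (Km levels) in 50mM Tris acetate pH 7.5, 10mM Mg acetate, 0.01% Tween-20, 0.05% BSA; qHTS 6-point titration, ~60 µM downward; luminescence read.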
Rab9 prom act: qHTS Assay for Rab9 Promoter Activators; Huh7 Rab9 promoter-luciferase reporter, luminescence, 24 h; Potency, µM (titrated, usually from 9.22 µM), usual class: activators; 320,000 compounds, 2.8% hits; AID 485297, 2010; also: nearly all actives have a fitted effect of over 60% in size
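Cell-based reporter: Huh7 stable for Rab9 promoter-driven luciferase, plated in reduced-serum medium with 10% FBS at 1500 cells/well, compound-treated 24 h at 37 °C, luminescence read after 10 min reagent.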
ELG1 genotoxic: qHTS screen for small molecules that induce genotoxicity in human embryonic kidney (HEK293T) cells expressing luciferase-tagged ELG1 | HEK293T ELG1-luciferase reporter, luminescence, 16 h | Potency, µM (series often up to 46 µM), usual class: activators | 330,000 compounds, 1.3% hits | AID 504466, 2011; also: nearly all actives have a fitted effect of over 60% in size
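Step 1: seed 2,000 HEK293T ELG1-luciferase cells per well. Step 2: add compound or DMSO, incubate 16 hr at 37 °C. Step 3: ONE-Glo, 30 min at room temperature, read luminescence.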
NPC1 prom act: qHTS Assay for NPC1 Promoter Activators. Huh7 NPC1 promoter luciferase reporter, 24 h. Potency, µM (series often up to 9.22 µM), hits mostly activators. 320,000 compounds, 2.4% hits. AID 485313, 2010; also: nearly all actives have a fitted effect of over 60% in size
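In 1536-well qHTS, Huh7 cells harboring an NPC1 promoter–luciferase construct received compound for 24 h; activation was quantified by luminescence following luciferase reagent addition.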
ELG1 DNA repair: qHTS screen for small molecules that inhibit ELG1-dependent DNA repair in human embryonic kidney (HEK293T) cells expressing luciferase-tagged ELG1 | HEK293T ELG1-luciferase reporter, luminescence, 16 h; DNA damage induced by 5-fluorouridine | Potency, µM (top dose mostly 46.1 µM), usual class: inhibitors | 330,000 compounds, 2.3% hits; also: nearly all actives have a fitted effect of over 55% in size
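Luminescence from the luciferase reporter, measured 30 min after ONE-Glo reagent at room temperature, was the read-out. Beforehand, 2,000 cells per well were exposed for 16 hr at 37 °C to 5-fluorouridine together with compound or vehicle.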
Numbers stand for hits; [ ] = another dose, or the depositor's remark. Calls follow the shape of the dose curve; as a rule, active = well fitted curve in the direction sought with a large enough effect; inconclusive = small, poorly fitted or top-dose-only effect, or another doubt; inactive = no such curve, though single readings can be large; an effect the other way counts as inactive or inconclusive.

For CCN(CC(=O)Nc1ccc(NC(C)=O)cc1)C(=O)c1cc(S(=O)(=O)N2CCCCCC2)ccc1OC the results were FLuc modulator inactive, Rab9 prom act inactive, ELG1 genotoxic inactive, NPC1 prom act inactive and ELG1 DNA repair inconclusive.
`O=C(COc1ccccc1Cl)Nc1ccccc1C(=O)Nc1cccc(C(=O)O)c1` gave FLuc modulator 7.6µM, Rab9 prom act inconclusive, ELG1 genotoxic inconclusive, NPC1 prom act inconclusive and ELG1 DNA repair inconclusive.
For CC(C)(C)c1ccc(C(=O)CCC(=O)OCC(=O)NCCc2ccc(S(N)(=O)=O)cc2)cc1 the results were FLuc modulator 12µM, Rab9 prom act inactive, ELG1 genotoxic inactive, NPC1 prom act inactive and ELG1 DNA repair inactive.
`Cc1cccc(NC(=O)COc2ccc(Br)cc2/C=N/O)c1` gave SMN2 splice enh 18µM, FLuc modulator 5.4µM, Rab9 prom act 4µM, ELG1 genotoxic inconclusive, NPC1 prom act 4µM and ELG1 DNA repair inconclusive.
Cc1cccc(NC(=S)NCc2ccccn2)c1 was read as SMN2 splice enh inactive, FLuc modulator inactive, Rab9 prom act inactive, ELG1 genotoxic inactive, NPC1 prom act inactive and ELG1 DNA repair inactive.
`Cc1ccc(NC(=O)c2cc3c(s2)CCCC3)cc1` gave SMN2 splice enh 13µM, FLuc modulator 5.4µM, Rab9 prom act 1.4µM, ELG1 genotoxic inconclusive, NPC1 prom act 3.2µM and ELG1 DNA repair inconclusive.
For CCN(CC)C(=O)/C(=C/c1cccc([N+](=O)[O-])c1)NC(=O)c1ccco1 the results were SMN2 splice enh inactive, FLuc modulator inactive, Rab9 prom act inactive, ELG1 genotoxic inactive, NPC1 prom act inactive and ELG1 DNA repair inconclusive.
For Cc1onc(C(=O)Nc2sc3c(c2C#N)CCCC3)c1[N+](=O)[O-] the results were FLuc modulator 13.5µM, Rab9 prom act inconclusive, ELG1 genotoxic inactive, NPC1 prom act inactive and ELG1 DNA repair inactive.
`CCN(c1ccccc1)S(=O)(=O)c1nnc(NC(=O)C(C)(C)C)s1` gave FLuc modulator inactive, Rab9 prom act inactive, ELG1 genotoxic inactive, NPC1 prom act inactive and ELG1 DNA repair 7.3µM.
Screening CC(C)N1CCN(c2ccc(S(=O)(=O)N3CCOCC3)cn2)CC1 returned FLuc modulator inactive, Rab9 prom act inactive, ELG1 genotoxic inactive, NPC1 prom act inactive and ELG1 DNA repair inactive.
`NS(=O)(=O)c1ccc2nc(NC(=O)CS(=O)(=O)c3ccccc3)sc2c1` gave FLuc modulator inactive, Rab9 prom act inactive, ELG1 genotoxic inactive[9.26 µM], NPC1 prom act inactive and ELG1 DNA repair inactive.
For COc1ccc2nc(NC(=O)c3cccs3)sc2c1 the results were FLuc modulator 0.67µM, Rab9 prom act 0.28µM, ELG1 genotoxic inconclusive, NPC1 prom act 0.32µM and ELG1 DNA repair inconclusive.
Screening COc1ccc2c(c1)c1c(c(=O)n(-c3ccccc3C)c(=O)n1CC(=O)N1CCCC1)n2C returned FLuc modulator inactive.
Screening Cc1ccc(Nc2nnc(SCc3nc4ccccc4c(=O)[nH]3)s2)cc1 returned SMN2 splice enh inactive, FLuc modulator inactive, Rab9 prom act inactive, ELG1 genotoxic inconclusive, NPC1 prom act inactive and ELG1 DNA repair inactive.
For CC(C)Cn1c(N)c(C(=O)COC(=O)c2cc(F)cc(F)c2)c(=O)n(C)c1=O the results were SMN2 splice enh inactive, FLuc modulator inactive, Rab9 prom act inactive, ELG1 genotoxic inactive, NPC1 prom act inactive and ELG1 DNA repair 18.3µM.
CC1Cc2ccccc2N1C(=O)CN1C(=O)NC2(CCCCC2)C1=O (stereo not given) was read as FLuc modulator inactive, Rab9 prom act inactive, ELG1 genotoxic inactive, NPC1 prom act inactive and ELG1 DNA repair inactive.
